# Measured values taken from article PMC7862700, “An all-to-all approach to the identification of sequence-specific readers for epigenetic DNA modifications on cytosine”.
# How the values were obtained:
# Assay in all cases: DAPPL (digital affinity profiling via proximity ligation, sequencing); 10 mM Tris-HCl pH 7.5, 50 mM NaCl, 1 mM DTT, 4% glycerol, room temperature, 30 min; GST-TFs on glutathione beads, 16-mer random dsDNA library, 0.1% formaldehyde crosslink after washing; high values mean tight binding
# Conditions in all cases: protein: recombinant; tags: N-terminal GST; dsDNA, one strand shown
# GABPA = target: T1, GABPA (Homo sapiens, UniProt Q06546 1-454)
# T1 sequence: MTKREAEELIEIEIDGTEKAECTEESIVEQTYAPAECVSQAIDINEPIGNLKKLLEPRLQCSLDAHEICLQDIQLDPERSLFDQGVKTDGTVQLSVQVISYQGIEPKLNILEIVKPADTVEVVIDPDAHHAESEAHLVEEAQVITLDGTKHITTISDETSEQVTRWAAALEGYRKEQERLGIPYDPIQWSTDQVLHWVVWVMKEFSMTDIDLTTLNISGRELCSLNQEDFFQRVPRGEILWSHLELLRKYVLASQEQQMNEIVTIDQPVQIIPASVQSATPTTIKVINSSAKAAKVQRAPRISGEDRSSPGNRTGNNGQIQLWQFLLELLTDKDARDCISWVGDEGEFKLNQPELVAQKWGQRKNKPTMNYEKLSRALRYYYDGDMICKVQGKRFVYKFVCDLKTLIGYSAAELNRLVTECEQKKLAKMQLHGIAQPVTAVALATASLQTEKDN
# Summary of the method: (§1)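 Human transcription factors were made in yeast as GST fusions, captured on glutathione beads and barcoded with DNA. With a tag-only sample included, the pool was incubated with 200 nmole of a random double-stranded 16-mer DNA library in Tris/NaCl/DTT/glycerol buffer at room temperature for 30 min, then crosslinked with 0.1% formaldehyde after washing, ligated by proximity, amplified and sequenced. For binding signal, each hexamer's read frequency for a factor is divided by its frequency for the tag-only sample.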
# ELF1 = ELF1 (Homo sapiens, UniProt P32519 1-619)
# Chain of ELF1 (P32519 whole entry): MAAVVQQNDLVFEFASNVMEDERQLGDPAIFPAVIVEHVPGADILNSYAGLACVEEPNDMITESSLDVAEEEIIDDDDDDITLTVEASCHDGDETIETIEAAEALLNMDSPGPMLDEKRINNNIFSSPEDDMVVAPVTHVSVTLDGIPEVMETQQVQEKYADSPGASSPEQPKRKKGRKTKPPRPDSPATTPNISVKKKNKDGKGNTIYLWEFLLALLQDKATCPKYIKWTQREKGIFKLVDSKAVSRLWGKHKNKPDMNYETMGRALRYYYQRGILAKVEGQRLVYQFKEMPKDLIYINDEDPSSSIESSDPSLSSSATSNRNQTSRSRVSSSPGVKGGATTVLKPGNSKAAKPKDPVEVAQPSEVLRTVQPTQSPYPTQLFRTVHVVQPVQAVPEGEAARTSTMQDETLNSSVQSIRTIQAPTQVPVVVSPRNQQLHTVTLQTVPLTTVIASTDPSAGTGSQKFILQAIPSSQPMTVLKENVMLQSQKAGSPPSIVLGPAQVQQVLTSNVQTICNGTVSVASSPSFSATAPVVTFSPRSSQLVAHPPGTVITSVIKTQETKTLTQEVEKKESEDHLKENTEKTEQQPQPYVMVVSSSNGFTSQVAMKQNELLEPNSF
# Summary of the method: as §1
# SPIB = SPIB (Homo sapiens, UniProt Q01892 1-262)
# Chain of SPIB (Q01892 whole entry): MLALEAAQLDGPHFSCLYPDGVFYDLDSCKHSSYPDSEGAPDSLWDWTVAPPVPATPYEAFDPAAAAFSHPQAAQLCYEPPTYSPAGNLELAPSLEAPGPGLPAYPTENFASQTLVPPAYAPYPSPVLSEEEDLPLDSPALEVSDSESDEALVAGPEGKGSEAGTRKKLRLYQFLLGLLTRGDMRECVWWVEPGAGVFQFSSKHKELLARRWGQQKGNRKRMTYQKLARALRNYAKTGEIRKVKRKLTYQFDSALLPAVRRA
# Summary of the method: as §1
# ELK3 = target: T2, ELK3 (Homo sapiens, UniProt P41970 1-407)
# T2 sequence: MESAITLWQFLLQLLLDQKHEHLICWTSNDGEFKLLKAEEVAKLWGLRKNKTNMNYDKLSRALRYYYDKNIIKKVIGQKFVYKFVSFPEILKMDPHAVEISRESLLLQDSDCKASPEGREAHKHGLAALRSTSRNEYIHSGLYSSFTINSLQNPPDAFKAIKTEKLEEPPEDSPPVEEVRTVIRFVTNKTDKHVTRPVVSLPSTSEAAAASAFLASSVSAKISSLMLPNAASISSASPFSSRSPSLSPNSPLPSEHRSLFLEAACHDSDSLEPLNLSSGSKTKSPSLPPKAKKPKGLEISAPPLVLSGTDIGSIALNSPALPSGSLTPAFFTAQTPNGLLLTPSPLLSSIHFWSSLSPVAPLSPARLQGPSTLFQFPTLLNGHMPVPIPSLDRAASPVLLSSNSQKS
# Summary of the method: as §1
# SPIC = target: T3, SPIC (Homo sapiens, UniProt Q8N5J4 1-248)
# T3 sequence: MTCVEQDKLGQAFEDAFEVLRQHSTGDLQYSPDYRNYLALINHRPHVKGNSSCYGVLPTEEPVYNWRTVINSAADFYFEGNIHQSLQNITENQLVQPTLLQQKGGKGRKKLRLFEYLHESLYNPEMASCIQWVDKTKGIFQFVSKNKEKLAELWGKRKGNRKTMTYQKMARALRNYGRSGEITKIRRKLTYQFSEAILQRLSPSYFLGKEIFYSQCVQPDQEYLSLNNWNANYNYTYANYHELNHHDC
# Summary of the method: as §1
# ETV1 = ETV1 (Homo sapiens, UniProt P50549 1-477)
# Chain of ETV1 (P50549 whole entry): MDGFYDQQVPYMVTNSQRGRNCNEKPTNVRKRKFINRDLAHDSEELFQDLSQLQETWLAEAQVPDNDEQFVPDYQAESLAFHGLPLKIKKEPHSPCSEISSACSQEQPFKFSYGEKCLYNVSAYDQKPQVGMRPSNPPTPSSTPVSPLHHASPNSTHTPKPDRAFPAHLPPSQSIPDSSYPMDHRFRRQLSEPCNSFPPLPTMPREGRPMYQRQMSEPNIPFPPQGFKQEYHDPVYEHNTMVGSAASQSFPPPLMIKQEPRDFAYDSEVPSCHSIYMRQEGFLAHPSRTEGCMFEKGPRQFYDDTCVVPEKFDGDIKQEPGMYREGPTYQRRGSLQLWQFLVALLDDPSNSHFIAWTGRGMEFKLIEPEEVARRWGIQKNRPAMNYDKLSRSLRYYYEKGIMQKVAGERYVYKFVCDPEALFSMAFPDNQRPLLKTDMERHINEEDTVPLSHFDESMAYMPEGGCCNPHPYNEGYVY
# Summary of the method: as §1
# ERF = target: T4, ERF (Homo sapiens, UniProt P50548 1-548)
# T4 sequence: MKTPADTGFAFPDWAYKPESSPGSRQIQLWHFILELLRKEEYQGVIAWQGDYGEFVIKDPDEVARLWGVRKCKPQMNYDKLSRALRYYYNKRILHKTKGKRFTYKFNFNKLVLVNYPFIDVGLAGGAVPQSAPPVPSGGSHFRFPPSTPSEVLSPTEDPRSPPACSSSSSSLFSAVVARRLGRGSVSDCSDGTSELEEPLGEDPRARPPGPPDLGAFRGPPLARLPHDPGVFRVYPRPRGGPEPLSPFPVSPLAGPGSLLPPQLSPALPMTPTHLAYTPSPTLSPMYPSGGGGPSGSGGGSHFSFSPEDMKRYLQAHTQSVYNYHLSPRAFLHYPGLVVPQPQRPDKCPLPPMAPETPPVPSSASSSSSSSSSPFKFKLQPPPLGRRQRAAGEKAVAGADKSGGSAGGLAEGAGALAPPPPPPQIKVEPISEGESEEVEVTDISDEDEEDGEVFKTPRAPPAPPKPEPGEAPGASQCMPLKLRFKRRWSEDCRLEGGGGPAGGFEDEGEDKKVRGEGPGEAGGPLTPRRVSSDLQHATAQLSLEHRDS
# Summary of the method: as §1
# ETV3L = target: T5, ETV3L (Homo sapiens, UniProt Q6ZN32 1-361)
# T5 sequence: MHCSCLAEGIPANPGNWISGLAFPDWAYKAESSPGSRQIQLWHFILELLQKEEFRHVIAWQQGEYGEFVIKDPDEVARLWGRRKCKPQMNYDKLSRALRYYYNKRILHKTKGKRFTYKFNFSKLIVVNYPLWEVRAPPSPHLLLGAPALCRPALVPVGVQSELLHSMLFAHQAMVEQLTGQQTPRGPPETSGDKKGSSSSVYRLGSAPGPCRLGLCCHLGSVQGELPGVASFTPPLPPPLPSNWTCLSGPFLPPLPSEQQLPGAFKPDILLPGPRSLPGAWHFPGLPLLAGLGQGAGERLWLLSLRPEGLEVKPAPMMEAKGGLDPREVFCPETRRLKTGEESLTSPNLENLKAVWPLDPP
# Summary of the method: as §1
# ETS2 = target: T6, ETS2 (Homo sapiens, UniProt P15036 1-469)
# T6 sequence: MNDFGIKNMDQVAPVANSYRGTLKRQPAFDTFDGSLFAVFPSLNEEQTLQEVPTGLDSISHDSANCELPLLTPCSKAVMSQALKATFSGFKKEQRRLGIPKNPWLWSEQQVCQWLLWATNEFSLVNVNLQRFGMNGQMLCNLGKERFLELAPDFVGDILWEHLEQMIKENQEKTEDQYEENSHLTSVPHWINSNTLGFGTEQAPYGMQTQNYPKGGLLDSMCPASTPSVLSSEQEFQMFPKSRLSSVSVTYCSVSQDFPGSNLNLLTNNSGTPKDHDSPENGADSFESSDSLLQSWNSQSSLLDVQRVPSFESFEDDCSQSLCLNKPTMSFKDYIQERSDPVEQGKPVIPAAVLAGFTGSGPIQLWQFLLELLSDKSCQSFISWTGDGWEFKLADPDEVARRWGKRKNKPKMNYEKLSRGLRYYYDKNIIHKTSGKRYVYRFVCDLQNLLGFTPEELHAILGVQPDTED
# Summary of the method: as §1
# SPDEF = target: T7, SPDEF (Homo sapiens, UniProt O95238 1-335)
# T7 sequence: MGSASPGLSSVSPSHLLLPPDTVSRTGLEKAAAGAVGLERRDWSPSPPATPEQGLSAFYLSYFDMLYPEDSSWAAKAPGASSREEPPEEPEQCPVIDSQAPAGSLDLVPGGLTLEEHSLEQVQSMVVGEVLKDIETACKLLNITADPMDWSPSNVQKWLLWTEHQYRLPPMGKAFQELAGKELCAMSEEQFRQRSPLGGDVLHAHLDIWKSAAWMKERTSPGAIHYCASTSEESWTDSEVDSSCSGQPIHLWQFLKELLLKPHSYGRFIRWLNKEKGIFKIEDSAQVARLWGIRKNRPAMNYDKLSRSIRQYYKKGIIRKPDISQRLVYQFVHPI
# Summary of the method: as §1
# ETV3 = target: T8, ETV3 (Homo sapiens, UniProt P41162-2 1-143)
# T8 sequence: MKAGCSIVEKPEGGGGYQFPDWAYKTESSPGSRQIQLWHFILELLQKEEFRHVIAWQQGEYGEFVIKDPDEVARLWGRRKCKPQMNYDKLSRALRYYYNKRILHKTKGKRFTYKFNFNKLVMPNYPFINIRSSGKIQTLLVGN
# Summary of the method: as §1
# ETV6 = ETV6 (Homo sapiens, UniProt P41212 1-452)
# Chain of ETV6 (P41212 whole entry): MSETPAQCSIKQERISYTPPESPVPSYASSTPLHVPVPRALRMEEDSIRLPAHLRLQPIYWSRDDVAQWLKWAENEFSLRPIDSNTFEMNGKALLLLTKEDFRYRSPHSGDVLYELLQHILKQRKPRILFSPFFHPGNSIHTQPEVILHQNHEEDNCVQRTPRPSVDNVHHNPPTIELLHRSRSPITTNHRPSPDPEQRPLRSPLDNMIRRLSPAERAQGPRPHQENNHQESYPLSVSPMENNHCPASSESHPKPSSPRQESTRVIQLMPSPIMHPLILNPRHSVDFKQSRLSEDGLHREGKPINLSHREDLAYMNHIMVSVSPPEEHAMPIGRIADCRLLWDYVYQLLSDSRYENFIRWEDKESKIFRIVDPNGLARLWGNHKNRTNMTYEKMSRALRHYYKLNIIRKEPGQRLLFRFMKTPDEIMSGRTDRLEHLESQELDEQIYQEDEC
# Summary of the method: as §1
sequence,measurement,setting,value
GATCAA,binding signal,GABPA,"1.16 fold enrichment (6-mer frequency, TF over GST control)"
same,binding signal,ELF1,"1.04 fold enrichment (6-mer frequency, TF over GST control)"
same,binding signal,SPIB,"1.03 fold enrichment (6-mer frequency, TF over GST control)"
same,binding signal,ELK3,"1.09 fold enrichment (6-mer frequency, TF over GST control)"
same,binding signal,SPIC,"1.05 fold enrichment (6-mer frequency, TF over GST control)"
same,binding signal,ETV1,"1.04 fold enrichment (6-mer frequency, TF over GST control)"
same,binding signal,ERF,"1.02 fold enrichment (6-mer frequency, TF over GST control)"
same,binding signal,ETV3L,"1.1 fold enrichment (6-mer frequency, TF over GST control)"
same,binding signal,ETS2,"1.04 fold enrichment (6-mer frequency, TF over GST control)"
same,binding signal,SPDEF,"1.05 fold enrichment (6-mer frequency, TF over GST control)"
same,binding signal,ETV3,"1.01 fold enrichment (6-mer frequency, TF over GST control)"
same,binding signal,ETV6,"1.07 fold enrichment (6-mer frequency, TF over GST control)"
